This is a sample that favours compounds with a hit; in the whole collection about 2.2% have one here.
Nrf2 ARE act = qHTS of Nrf2 Activators | AREc32 ARE-luciferase reporter (MCF7-derived line), luminescence, 24 h | Potency, µM (top dose mostly 46.1 µM), without a hit: at the top dose activation, usual class: activators | actives 0.31% (n = 410,000); note: potency is the fitted concentration of half-maximal effect; % of control where 0% means no effect; nearly all actives have a fitted effect of over 65% in size
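Each well held 1000 AREc32 cells, which were incubated with compound for 24 hr at 37 deg C after overnight attachment, and ARE reporter activity was quantified by firefly luciferase luminescence.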
Nrf2 block = Nrf2 qHTS screen for inhibitors; AID 504444, 2011; Potency, µM (top dose mostly 46 µM), without a hit: at the highest dose activity change, negative = inhibition, hits mostly inhibitors; actives 2.1% (n = 360,000); A549 ARE-Fluc reporter, luciferase luminescence, 18-24 h; note: potency is the fitted concentration of half-maximal effect; % is set by controls: 0 for no effect and ±100 for the full control effect; nearly all actives have a fitted effect of over 60% in size
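Nrf2 activity is the BugLite luminescence, read 15 min after reagent at room temperature, following CellTiter-Fluor cytotoxicity readout (30 min, 37C). Compound titrations were applied for 18-24 h to 5000 A549 ARE_Fluc cells/well in 5% FBS OPTI-MEM.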
A549 viability = Nrf2 qHTS screen for inhibitors: counterscreen for cytotoxicity. A549 ARE-Fluc cells, CellTiter-Fluor viability, 18-24 h. Potency, µM (top dose mostly 46 µM), without a hit: top-dose activity change, negative = cytotoxicity, usual class: inhibitors. actives 0.16% (n = 390,000). AID 504648, 2011; note: potency is the fitted concentration of half-maximal effect; % is set by controls: 0 for no effect and ±100 for the full control effect
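Cytotoxicity counterscreen: CellTiter-Fluor fluorescence was measured in A549 ARE_Fluc cells after 18-24 h of compound exposure in a concentration series. The subsequent BugLite luminescent read reports ARE-luciferase activity.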
PI4K2A block = qHTS for small molecular inhibitors of PI4K2A. Phosphatidylinositol 4-kinase type 2-alpha (Homo sapiens), Q9BTU6. purified PI4K2A, ADP-Glo luminescence, 1 h; active compounds read low. activity change, negative = inhibition, % at 76.9 µM. actives 0.13% (n = 420,000); in the data active = activity change below about -50%; inconclusive = mostly about -30% to -49%;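 note: -100% = wells without enzyme as full effect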
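Compounds are screened against recombinant PI4K2A using PI as substrate and ATP, the latter dispensed at 300 microM. Reactions run one hour at ambient temperature before ADP-Glo detection; full inhibition defined by wells lacking enzyme.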
miR-21 reporter = qHTS Assay for Modulators of miRNAs and/orActivators of miR-21 | Potency, µM (doses to about 38.3 µM), for the others: at the highest dose activity change, positive = activation, usual class: activators | 340,000 tested, under 10 active | HeLa miR-21 FLuc reporter, luciferase, 48 h;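 note: % of control where 0% means no effect; miR-21 action dims this reporter so a rising signal means less miR-21 action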
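HeLa miR-21-FLuc reporter line, endogenous miR-21; 2000 cells/well in DMEM/10% FBS; compound titration up to ~40uM final, 48 h, 37 degree Celsius; luciferase detection reagent, 15 min lysis, CCD luminescence.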
GALK inh = qHTS Assay for Inhibitors of Human Galactokinase (GALK); P51570; Purified GALK, Kinase-Glo residual ATP luminescence; Potency, µM (highest dose often 57.5 µM), without a hit: at the highest dose activity change, negative = inhibition, most hits filed as inhibitors; actives 0.007% (n = 270,000); AID 1868, 2009; note: potency is the fitted concentration of half-maximal effect; % is set by controls: 0 for no effect and ±100 for the full control effect
Target sequence (P51570 whole entry, looked up): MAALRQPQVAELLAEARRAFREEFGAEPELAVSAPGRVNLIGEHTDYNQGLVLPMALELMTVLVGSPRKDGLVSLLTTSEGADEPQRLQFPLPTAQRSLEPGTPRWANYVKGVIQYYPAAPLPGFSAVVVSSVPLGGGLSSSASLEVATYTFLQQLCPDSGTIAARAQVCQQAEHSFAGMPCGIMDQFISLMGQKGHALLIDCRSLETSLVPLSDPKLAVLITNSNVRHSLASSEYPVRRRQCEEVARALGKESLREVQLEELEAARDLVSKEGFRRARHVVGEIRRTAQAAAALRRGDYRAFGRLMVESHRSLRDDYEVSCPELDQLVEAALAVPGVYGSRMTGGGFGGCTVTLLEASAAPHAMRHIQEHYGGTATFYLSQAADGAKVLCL
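Quantitative HTS: GALK 5 nM, ATP 35 uM, galactose 100 uM, 1 h room temperature, then luciferase-based ATP detection.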
The depositor's hits bear a star; ? = inconclusive; / = no result shown; ! = a repeat was not active; [ ] = another dose, or the depositor's remark. Unless noted, calls come from the whole dose curve; as a rule, active = well fitted curve in the direction sought with a large enough effect; inconclusive = small, poorly fitted or top-dose-only effect, or another doubt; inactive = no such curve, though single readings can be large; an effect the other way counts as inactive or inconclusive.

SMILES	Nrf2 ARE act	Nrf2 block	A549 viability	PI4K2A block	miR-21 reporter	GALK inh
CCOc1c(Br)cc(C2CC(=O)Nc3cc4c(cc32)OCO4)cc1OC (stereo not drawn)	-0.2%	20.6µM*	0.7%	-7.4	?	/
Nc1ncnc2c1C(c1ccccc1)c1c(ccc3ccccc13)O2 (stereo not drawn)	-1.7%	18.4µM*!	?	-0.7	/	/
CCOC(=O)c1sc(NC(=O)c2cc(-c3ccc(C)cc3)nc3ccccc23)c(C#N)c1C	0.1%	22.3%	1.4%	3.3	-1.0%	0.0%
CC1(O)c2ccccc2C(=O)N1CCc1ccccc1F (stereo not drawn)	7.08µM*	?	3.9%	0.7	-27.2%	-2.3%
O=C1C=C(Nc2ccccc2)c2ccccc2C1=O	-2.0%	20.6µM*	?	-15.7	-0.8%	-1.3%
Cc1ccc(NC(=O)Cn2nnc(-c3ccncc3)n2)cc1C	/	/	/	4.2	/	/
COC(=O)c1ccc(-c2ccc3c(c2)[C@]2(CCC[C@@H](O)[C@@H]2NC(=O)CCc2ccccc2)C(=O)N3Cc2ccccc2)cc1	/	/	/	-5.8	/	/
COc1ccc(C2C(C(=O)Nc3ccc(F)cc3)CCC(=O)N2c2ccc(OC)cc2)cc1 (stereo not drawn)	/	/	/	-8.2	/	/
C[C@@H]1CN([C@@H](C)COC(=O)C(C)(C)C)C(=O)c2cc(NC(=O)Nc3ccccc3)ccc2O[C@@H](C)CCCCO[C@H]1CN(C)S(=O)(=O)c1ccc(F)cc1	/	/	/	0.7	/	/
COc1ccc2oc3cc(Cl)ccc3c(=O)c2c1	7.94µM*	/	/	-3.0	/	/
O=C(CCCN1C(=O)/C(=C\c2cccc(Br)c2)SC1=S)Nc1cccnc1	10µM*	?	?	18.3	-6.4%	2.2%
CCN1/C(=C/c2ccc3cc(C)ccc3[n+]2CC)Sc2ccc3sccc3c21	-1.3%	6.51µM*	?	-6.1	/	/
COC(=O)c1sc(NC(=O)c2cc(-c3ccccc3)nc3ccccc23)c(C#N)c1C	5.1%	9.2µM*	?	-10.6	26.4%	-0.7%
CCOC(=O)N1CCN(c2nc(C(F)(F)F)nc3c(C)cc(C)cc23)CC1	-0.7%	23.1µM*	-9.5%	1.4	-0.6%	-0.7%
c1ccc(CCNc2nc(-c3ccccc3)cs2)cc1	/	/	/	-6.1	/	/
CNC(=O)c1cnn2c(C)cc(C)nc12	/	-25.0%	-11.4%	/	/	/
CCCC[C@H]1C2CC(OC(=O)Nc3ccc4c(c3)OCO4)C(C2)[C@H]2CCCCN21 (stereo partly drawn)	/	/	/	4.0	/	/
COC(=O)c1ccc2nc(-c3ccc(OC)c(OC)c3)c(CC3CCCCC3)n2c1	6.0%	/	/	1.7	/	/
CNC(=O)C[C@@H]1CC[C@@H]2[C@H](COc3ccc(NC(=O)c4cccc(F)c4)cc3C(=O)N2C)O1	/	/	/	-5.2	/	/
COc1ccc(C(=O)N(Cc2ccccc2)Cc2cccs2)c(O)c1	/	9.6%	-1.2%	/	/	/
CCCCC(=O)NC(=S)NNC(=O)c1ccc(Cl)cc1Cl	-0.7%	?	0.4%	-2.4	2.3%	1.1%
CCn1c(CN2CCC(C)CC2)nc2cc(NC(=O)COc3ccc(Cl)c(C)c3)ccc21	1.1%	14.6µM*	?	-2.0	?	/
COC(c1ccccc1)(c1ccccc1)[C@H](Oc1nc(C)cc(C)n1)C(=O)O	/	/	/	-0.5	/	/
N#Cc1ccc(Cn2ccc3ccc(-c4ccc5ccn(C(=O)C6CCCCC6)c5c4)cc32)cc1	/	/	/	-0.1	/	/
Cc1ccc(C(=O)Nc2nc3c(s2)CCCC3)o1	4.8%	?	-9.5%	-20.3	-10.1%	1.7%
SMILES	Nrf2 ARE act	Nrf2 block	A549 viability	PI4K2A block	miR-21 reporter	GALK inh
Cc1cccc(OCC(=O)Nc2ccncc2)c1C	0.0%	7.31µM*	-6.6%	7.2	4.0%	-2.2%
COc1ccc(-c2ccc(C(C)=O)cc2)cc1C1C2C=CCCC2(C)C(=O)N1Cc1ccccc1 (stereo not drawn)	/	16.4µM*	?	/	/	/
Cc1ccccc1-c1cc(C(=O)Nc2sc(C(=O)OC(C)C)c(C)c2C#N)c2ccccc2n1	2.1%	2.59µM*	7.31µM*	-9.6	?	-1.1%
COc1cccc(NC(=O)NC2CCCCN(Cc3ccc(C)cc3)C2=O)c1 (stereo not drawn)	/	/	/	-6.5	/	/
NCCCn1c(C(=O)c2cc(Cl)c(N)c(Cl)c2)c2ccc([N+](=O)[O-])cc2[n+]1[O-]	?	156.8%	18.4µM*	-2.1	/	/
N#CC1=C(SCC(=O)NC23CC4CC(CC(C4)C2)C3)NC(=O)C(C#N)C12CCCCC2 (stereo not drawn)	0.7%	14.6µM*	?	5.7	24.9%	-5.3%
COc1ccc(-c2cc(C3CCN(c4ccc(C(C)=O)cc4[N+](=O)[O-])CC3)[nH]n2)cc1	-0.5%	16.4µM*	?	-3.9	26.0%	-2.1%
Cn1nc(C(F)(F)F)c(C(=O)Nc2ccc(F)cc2F)c1Sc1cccc(Cl)c1	-0.1%	18.4µM*	?	1.7	0.0%	-2.3%
CCNc1ccc(Br)cc(C(=O)/C=C/c2ccc(Cl)cc2Cl)c1=O	?	25.9µM*	?	5.9	-14.2%	-4.7%
Cc1ccccc1-c1noc(CSc2nc3ccccc3[nH]2)n1	0.3%	18.4µM*	-4.9%	1.8	-0.5%	/
O=C(NCCCc1ccccc1)OC1CCC12CCC(c1ccccc1)CC2 (stereo not drawn)	/	/	/	-1.9	/	/
CC1=NN(c2ccc(S(=O)(=O)O)cc2Cl)C(=O)C1	-0.3%	?	-2.6%	-61.4*	1.1%	1.9%
COc1cc(C2CC(=O)Nc3cc4c(cc32)OCCO4)cc(Br)c1OC (stereo not drawn)	-0.1%	?	2.0%	5.5	?	/
O=C(Cn1c(=O)c2cccn2c2cccnc21)NCCCN1CCN(c2ccc(Cl)cc2)CC1	/	/	/	-5.5	/	/
Cc1cc(C)c(C)c(S(=O)(=O)NCc2ccncc2)c1C	0.1%	13µM*	-17.7%	-5.7	12.0%	5.5%
Cc1cccc([S+](=O)([O-])NC2CCN(C#N)CC2)c1	/	12.5%	-1.1%	/	/	/
Cc1csc(-c2coc3cc(O)cc(C)c3c2=O)n1	10µM*	?	1.3%	-6.4	0.9%	5.5%
CCOC(=O)[C@@]12CCC3=C1N(CCC3)C(=O)[C@H](CC(=O)NCCCOC)C2	/	/	/	-0.9	/	/
CNC(=O)c1c(I)c(NC(=O)CCCCC(=O)Nc2c(I)c(C(=O)O)c(I)c(C(=O)NC)c2I)c(I)c(C(=O)O)c1I	/	/	/	-2.0	/	/

Bioassay records as filed in PubChem.
